Rango-impB inh = inhibitors of Rango-importin beta complex formation; Q14974; 340,000 tested, 0.031% active; Rango CFP/YFP FRET sensor + importin beta, 45 min; AID 540263; Potency, µM (highest dose often 92.2 µM), inactives show at the highest dose inhibition of complex formation;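 further: potency means the concentration at half of the fitted maximal effect; 0% = DMSO wells and 100% = buffer wells lacking importin beta; nearly all actives have a fitted effect of over 15% in size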
Target sequence (Q14974 whole entry, looked up): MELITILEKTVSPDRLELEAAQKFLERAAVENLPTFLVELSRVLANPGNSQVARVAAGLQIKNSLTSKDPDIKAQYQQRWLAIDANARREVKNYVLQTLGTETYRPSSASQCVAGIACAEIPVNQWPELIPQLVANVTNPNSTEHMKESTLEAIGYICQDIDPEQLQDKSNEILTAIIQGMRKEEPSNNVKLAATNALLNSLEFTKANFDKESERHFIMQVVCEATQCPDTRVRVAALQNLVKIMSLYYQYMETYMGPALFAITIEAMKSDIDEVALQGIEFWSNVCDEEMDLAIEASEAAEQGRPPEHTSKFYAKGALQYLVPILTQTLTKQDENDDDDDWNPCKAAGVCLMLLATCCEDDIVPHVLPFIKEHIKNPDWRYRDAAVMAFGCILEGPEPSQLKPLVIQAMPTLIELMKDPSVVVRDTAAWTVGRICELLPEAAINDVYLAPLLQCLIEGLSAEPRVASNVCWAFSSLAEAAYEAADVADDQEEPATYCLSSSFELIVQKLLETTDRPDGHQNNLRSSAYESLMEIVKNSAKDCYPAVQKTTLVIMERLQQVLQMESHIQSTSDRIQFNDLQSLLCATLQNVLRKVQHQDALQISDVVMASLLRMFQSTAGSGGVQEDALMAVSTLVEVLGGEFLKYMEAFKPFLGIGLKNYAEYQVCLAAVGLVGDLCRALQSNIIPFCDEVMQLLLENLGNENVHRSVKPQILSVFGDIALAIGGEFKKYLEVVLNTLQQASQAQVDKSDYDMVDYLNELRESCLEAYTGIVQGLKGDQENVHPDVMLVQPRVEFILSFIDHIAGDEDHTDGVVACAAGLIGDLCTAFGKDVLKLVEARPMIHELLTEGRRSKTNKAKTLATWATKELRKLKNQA
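FRET biosensor (snurportin 1 IBB flanked by EYFP and cerulean), 50 nM, with compound 5 min, then 0.125 microM importin beta in PBS, 1 mM DTT, 0.02% Tween-20, 0.1% BSA. CFP/YFP ratio read after 45 min at room temperature; pre-read flags interference.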
KCNH2 3.1 inh = KCNH2 3.1 (human) potassium channel inhibition | AID 720553 | activity change, % (tested at about 1.8 µM) | U2OS KCNH2 3.1, thallium flux FluxOr; active compounds read low | 340,000 tested, 0.95% active;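 active means maximum activity change below -70%; inconclusive means maximum activity change from -70% to -50%; inactive means maximum activity change above -50%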;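 further: thallium influx rate constant from kinetic fluorescence after stimulation buffer; on the % scale 0 is the no-effect control and ±100 the full control effect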
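Measured as rate of thallium-driven FluxOr signal in transduced U2OS cells carrying the 3.1 channel, read kinetically for 2 min upon stimulation; values are rate constants scaled to DMSO control wells.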
hERG WT inh = inhibitors of human wildtype KCNH2 potassium channel; Q12809; 340,000 tested, 0.37% active; activity change, % at 1.84 µM; U2OS, BacMam KCNH2, thallium flux FluxOr; active compounds read low;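 active means maximum activity change below -70%; inconclusive means maximum activity change between -70% and -50%; inactive means maximum activity change above -50%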; further: on the % scale 0 is the no-effect control and ±100 the full control effect
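U2OS cells transduced with wild-type KCNH2 virus are loaded with FluxOr dye for 45 min, and thallium flux is measured in kinetic reads before and after stimulation buffer. Rate constants are normalized to DMSO controls.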
Rango release inh = inhibitors of RanGTP-induced Rango-importin beta complex dissociation. Biochemical FRET Rango-importin beta, RanGTP-induced dissociation. Potency, µM (top dose mostly 46.1 µM), for inactives: at the top dose activity change, negative = inhibition. 340,000 tested, 0.071% active; further: potency means the concentration at half of the fitted maximal effect; % of control where 0% means no effect; nearly all actives have a fitted effect of over 45% in size
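FRET read at 45 min, room temperature: inhibitors block the CFP/YFP signal rise when RanGTP (0.6 uM Ran, 2 mM GTP, 0.2 uM RCC1) frees Rango (0.1 uM) from importin beta (0.25 uM). Pre-read after 5 min compound exposure flags interference.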
Active calls of the source: *; ? = inconclusive; . = no result given. A selection: hits, their analogues and other compounds. The true share with any hit is near 1.3%. Unless noted, the call rests on the fitted dose curve.

SMILES	Rango-impB inh	KCNH2 3.1 inh	hERG WT inh	Rango release inh
CC(=O)c1cccc(NC(=O)CC2CCCC2)c1	-4%	3	-5	0%
COC(=O)CSc1nc(-c2ccc(C)cc2)c2c(c1C#N)CCCC2	?	-73*	2	-18%
COc1ccccc1/C=C/c1nc(C#N)c(N(C)C)o1	?	-2	-7	?
COCCN1CCC(CO)C1 (centres undefined)	-1%	14	-5	1%
Cc1ccc(/C(N)=N/OC(=O)N2c3ccccc3Sc3ccccc32)cc1	-2%	8	-176*	-6%
Cc1ccc(-c2csc(NC(=O)c3ccc4c(=O)n5c(nc4c3)CCCCC5)n2)cc1	0%	-10	-77*	1%
COc1ccc2c(c1)C=C(CN1CCC(CO)(CCc3ccccc3)CC1)CO2	10%	-88*	-11	1%
O=C(CSc1nnc(-c2cccc(Br)c2)o1)NCC1CCCO1 (centres undefined)	.	-174*	-218*	.
C=CCc1ccc(OCC(O)CN2CCN(Cc3ccc(Cl)cc3)CC2)c(OC)c1 (centres undefined)	5%	-83*	-50	2%
CC(C)CCC(CCN1CCCC1)c1ccc2c(c1)OCO2 (centres undefined)	1%	-105*	?	3%
Cc1ccc(C)c(NC(=O)C(OC(=O)c2ccc(NC(=O)CC#N)cc2)c2ccccc2)c1 (centres undefined)	-3%	-71*	0	7%
CC(=O)c1ccc(NC(=O)c2ccc3c(=O)n4c(nc3c2)CCCCC4)cc1	6%	4	-7	-13%
CCOC(=O)C1(CCOc2ccccc2)CCN(Cc2cccn2-c2ncccn2)CC1	3%	-101*	-90*	3%
COc1ccc2cc(CCNC(=O)c3ccc(S(=O)(=O)N4CCOCC4)cc3)c(=O)[nH]c2c1	2%	5	3	-11%
Cc1cccc(CNS(=O)(=O)c2csc(C(N)=O)c2)c1	-1%	-5	-3	-24%
CC1CN(c2nc3ccccc3nc2SCC(=O)Nc2cccc(C(F)(F)F)c2)CC(C)O1 (centres undefined)	4%	2	0	2%
CC(=O)C1=C(O)C(=O)N(c2cc(C(C)(C)C)on2)C1c1ccc(Br)cc1 (centres undefined)	-2%	-82*	2	0%
O=C(CSCc1ccc(Br)cc1)NCCc1ccccc1	1%	-1	5	-7%
COc1cc(OC)cc(-c2nnc(NC(=O)CCS(=O)(=O)c3ccc(F)cc3)o2)c1	0%	-75*	0	2%
CC(C)(C)c1ccc(OCc2ccc(C(=O)N/N=C/c3ccc([N+](=O)[O-])cc3)o2)cc1	0%	-80*	-3	-2%
NC(=O)c1cc(S(=O)(=O)NCc2cccs2)cs1	1%	-70*	-13	-7%
CC(=O)CC(=O)NC1CCc2ccccc21 (centres undefined)	-4%	-2	1	8%
S=C(NCCc1ccccc1)N1CCN(C23CC4CC(CC(C4)C2)C3)CC1	0%	-88*	-6	-5%
O=C(O)c1ccccc1C(=O)c1cccc2c(Br)cccc12	0%	5	1	0%
CN(C)S(=O)(=O)c1cccc(NC(=O)c2ccc(S(=O)(=O)N3CCCC3)cc2)c1	1%	10	-8	-6%
SMILES	Rango-impB inh	KCNH2 3.1 inh	hERG WT inh	Rango release inh
O=C(NCCN1CCN(c2ccccc2F)CC1)c1cccn2c(=O)c3ccccc3nc12	-3%	-79*	-14	?
CN1C[C@@H]2C(c3ccc(C(F)(F)F)cc3)C3(c4ccc(C#N)cc4)CC2(C3)[C@H]1c1ccccc1 (some centres undefined)	1%	-92*	-102*	0%
COc1cc(/C=C/C(=O)NCc2cccnc2)cc(OC)c1OC	?	9	3	0%
CC1(C)Cc2c(sc(NC(=O)C(=O)N3CCCC3)c2C(N)=O)CO1	-3%	-11	8	2%
O=C(Nc1cccc(-c2csc(Nc3ccc(Cl)cc3)n2)c1)c1ccccc1	-3%	-14	19	-9%
CC(Oc1ccc(F)cc1)C(=O)Nc1cccc(-c2nn[nH]n2)c1 (centres undefined)	2%	29	-86*	-7%
O=C(c1ccc(C(F)(F)F)cc1)N1CCC(=O)N(C(COCc2ccc(C(F)(F)F)cc2)Cc2ccccc2)CC1 (centres undefined)	-1%	-112*	1	22%
O=C(O)c1ccc2c(c1)C(=O)N(NC(=O)c1ccccc1)C2=O	-1%	-8	-230*	-3%
O=c1[nH]c(=S)[nH]c2nc(-c3ccccc3)cnc12	2%	9	5	-22%

Bioassay records from PubChem BioAssay.
